Compounds with a hit are over-represented: about 2.8% of the library has one in this group of screens.
N-glyco inh: blocks N-linked glycosylation in D54 reporter cells | reporter increase, % at 12.5 µM | D54 ERlucT glycosylation luciferase reporter, 24 h; percent of 100 nM tunicamycin response | 360,000 compounds, 0.23% hits;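 active means mean luciferase reporter signal, scaled so untreated is 0 and the glycosylation-blocking control 100, at or above a set limit in every replicate; inconclusive means mean reaches the limit but not every replicate does; inactive means mean below the limit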;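 further: luciferase carries N-glycosylation sites so blocking glycosylation raises the light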
Shn3 inh set2: inhibitors of Schnurri-3 3'UTR reporter in osteoblasts; inhibition, % at 12.5 µM; Clone20 osteoblast Shn3 3'UTR firefly luciferase, 24 h; AID 588674; 360,000 compounds, 0.52% hits;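 active means mean inhibition of at least 75% with every replicate also reaching 75%; inconclusive means mean inhibition at least 75% but some replicate below; inactive means mean inhibition below 75%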
HIV Env fusion: HIV envelope-mediated fusion inhibition. AID 651610. inhibition, % at 12.3 µM. HeLa-JRFL Env/CEM21 cell fusion, luciferase. 360,000 compounds, 1.1% hits;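 active means mean replicate inhibition score of at least 50 and every replicate individually at or above 50; inconclusive means only one of the two criteria met; inactive means mean below 50 and not all replicates reaching 50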
NSD2 HMT inh: blocks human histone methyltransferase NSD2. O96028. NSD2 peptide methylation, AlphaScreen, 120 min. inhibition, % at 12.5 µM. 310,000 compounds, 0.54% hits; in the data active means inhibition above about 50%
Target sequence (O96028 whole entry, looked up): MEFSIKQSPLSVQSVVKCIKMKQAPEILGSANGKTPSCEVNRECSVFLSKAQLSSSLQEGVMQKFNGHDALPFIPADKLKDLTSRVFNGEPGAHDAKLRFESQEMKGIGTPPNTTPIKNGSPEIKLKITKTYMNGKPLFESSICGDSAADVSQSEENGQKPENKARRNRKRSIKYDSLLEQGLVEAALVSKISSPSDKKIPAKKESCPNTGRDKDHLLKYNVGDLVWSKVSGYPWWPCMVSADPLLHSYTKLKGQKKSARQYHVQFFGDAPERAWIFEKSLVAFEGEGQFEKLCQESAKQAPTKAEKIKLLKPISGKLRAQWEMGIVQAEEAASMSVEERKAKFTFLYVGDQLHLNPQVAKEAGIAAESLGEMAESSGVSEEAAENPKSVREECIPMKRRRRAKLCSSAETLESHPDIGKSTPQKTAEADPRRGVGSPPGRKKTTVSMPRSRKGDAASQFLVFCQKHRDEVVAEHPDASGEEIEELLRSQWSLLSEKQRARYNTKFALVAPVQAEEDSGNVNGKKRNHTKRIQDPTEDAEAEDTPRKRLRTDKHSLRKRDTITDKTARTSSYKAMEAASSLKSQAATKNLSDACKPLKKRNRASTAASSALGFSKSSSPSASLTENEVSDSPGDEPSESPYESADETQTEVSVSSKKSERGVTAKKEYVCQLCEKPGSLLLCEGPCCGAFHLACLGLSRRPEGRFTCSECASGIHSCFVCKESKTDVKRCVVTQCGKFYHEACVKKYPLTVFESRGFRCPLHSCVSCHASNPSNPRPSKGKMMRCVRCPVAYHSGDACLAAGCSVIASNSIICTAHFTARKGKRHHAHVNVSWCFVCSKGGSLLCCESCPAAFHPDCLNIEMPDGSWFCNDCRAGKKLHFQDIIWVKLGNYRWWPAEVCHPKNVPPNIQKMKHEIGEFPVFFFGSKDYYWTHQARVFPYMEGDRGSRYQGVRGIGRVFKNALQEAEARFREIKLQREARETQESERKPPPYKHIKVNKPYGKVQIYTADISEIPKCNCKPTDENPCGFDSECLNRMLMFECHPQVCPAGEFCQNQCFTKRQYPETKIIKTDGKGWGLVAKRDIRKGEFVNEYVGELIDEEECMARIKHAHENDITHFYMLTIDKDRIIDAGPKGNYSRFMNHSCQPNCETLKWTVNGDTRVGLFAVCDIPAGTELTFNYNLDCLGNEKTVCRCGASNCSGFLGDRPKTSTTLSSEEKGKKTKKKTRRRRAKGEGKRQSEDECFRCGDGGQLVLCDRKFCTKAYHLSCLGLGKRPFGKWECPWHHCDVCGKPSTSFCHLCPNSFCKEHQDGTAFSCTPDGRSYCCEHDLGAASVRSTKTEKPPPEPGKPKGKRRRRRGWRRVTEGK
LMP1 NFkB inh: reduces LMP1-driven NF-kappaB luciferase signal; LMP1-induced NF-kappaB luciferase reporter cells, luminescence; AID 504558; inhibition, % at 12.5 µM; 350,000 compounds, 0.69% hits; in the data active means inhibition above about 41%; inconclusive means no clear call, values can overlap the other calls
PAX8 reporter: lowers PAX8-driven luciferase in RMG-I cells; RMG-I TPO-luciferase reporter, SteadyGlo, 24 h; inhibition, % at 12.6 µM; 360,000 compounds, 1.2% hits;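 active means mean replicate inhibition at least 60% with every replicate also reaching 60%; inconclusive means only one of the two criteria is met; inactive means mean below 60% and not all replicates reaching 60%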;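 further: luciferase light reporting Pax8 driven TPO promoter activity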
A number is an active result; n = inactive; u = inconclusive; x = not tested or not shown; [ ] = dose if it differs, or a comment.

SMILES | N-glyco inh | Shn3 inh set2 | HIV Env fusion | NSD2 HMT inh | LMP1 NFkB inh | PAX8 reporter
COc1cccc(NC(=O)N(C)C[C@@H]2Oc3cc(C#Cc4ccc(F)cc4)ccc3S(=O)(=O)N([C@@H](C)CO)C[C@H]2C)c1 | x | x | n | x | x | x
C(=C\c1ccccc1)/CN1CCN(c2ncnc3c2oc2ccccc23)CC1 | n | u | 78 | n | n | x
CCCCCCN(C(=O)CCl)c1ccccc1 | n | n | n | n | n | 104
CCN(C(=O)c1cccc(NC(=O)c2ccccc2)c1)C1CCCCC1 | n | n | n | n | 51 | n
C[C@H]1CN([C@@H](C)CO)C(=O)c2cccc(NS(=O)(=O)c3ccccc3)c2O[C@H]1CN(C)S(=O)(=O)c1ccccc1 | x | x | n | x | x | x
C[C@@H]1CN([C@@H](C)CO)C(=O)c2cc(NS(=O)(=O)c3ccccc3)ccc2O[C@H]1CN(C)C(=O)Nc1ccc2c(c1)OCO2 | x | x | n | x | x | x
CN(C)C1=NC[C@H](Cc2ccccc2)N1CCCC1CCCC1 | n | 86 | n | x | n | n
N#Cc1ccsc1NC(=O)CCS(=O)(=O)c1ccccc1 | n | n | x | n | n | 64
CC(C)CCN(C(=O)c1csnn1)C(C(=O)NC1CCCC1)c1ccc(F)cc1 (stereo not drawn) | n | n | 76.2 | n | n | n
Cc1cc(N2CCN(c3ccc(C(F)(F)F)cc3[N+](=O)[O-])CC2)c2ccccc2n1 | n | n | n | n | n | n
O=S(=O)(NCC1CCCO1)c1cc(Cl)ccc1Cl (stereo not drawn) | n | n | x | n | n | x
C[C@H]1CN([C@@H](C)CO)C(=O)c2cccc(NS(=O)(=O)c3ccc(F)cc3)c2O[C@@H]1CN(C)C(=O)Nc1cccc2ccccc12 | x | x | x | x | x | n
O=C(O)c1cccc(-n2cccc2/C=C2\NC(=O)N(Cc3ccc(F)cc3)C2=O)c1 | n | n | n | n | n | n
Cc1ccc(S(=O)(=O)CCC(=O)OCC(=O)Nc2cc(S(=O)(=O)N3CCOCC3)ccc2C)cc1 | n | 88 | n | n | n | x
Cc1nc2scc(C)n2c(=O)c1S(=O)(=O)Nc1ccc(OC(F)(F)F)cc1 | n | n | 55 | n | n | n
Cc1csc(NC(=O)c2ccc(N3CCCC3=O)cc2)n1 | n | n | n | n | 69 | n
O=C(O)c1cccc(N2C(=O)c3ccc(C(=O)c4cccc([N+](=O)[O-])c4)cc3C2=O)c1 | n | n | n | n | n | n
CC(C)CC#Cc1ccc([C@H]2[C@H](CO)N3CCCCN(C(=O)NC4CCCC4)C[C@@H]23)cc1 | x | x | x | x | x | n
CC1CN(CC(O)COC(c2ccccc2)c2ccccc2)CC(C)O1 (stereo not drawn) | n | n | x | n | n | 120
Nc1cc2[nH]c(=O)c3ccccc3c2cc1Br | n | n | n | n | n | n
C[C@@H]1CN([C@H](C)CO)C(=O)c2cc(C#CC3CC3)cnc2O[C@@H]1CN(C)C(=O)C1CCCCC1 | x | x | n | x | x | x
COc1ccc(NC(=O)N(C)C[C@H]2OCc3cn(nn3)CCCC(=O)N([C@@H](C)CO)C[C@H]2C)c(OC)c1 | x | x | x | x | x | n
Cc1ccc(S(=O)(=O)N(C)C[C@@H]2Oc3ccc(NC(=O)C4CCCCC4)cc3CC(=O)N([C@@H](C)CO)C[C@@H]2C)cc1 | x | x | 79[16.7 µM] | x | x | x
Fc1cccc(CN2C[C@@H]3N[C@H](C2)C3c2ccc(-c3cncnc3)cc2)c1 (stereo partly drawn) | x | x | x | x | x | n
O=C1C(=Cc2ccc(F)cc2)Cc2ccccc21 | n | n | n | n | x | n
SMILES | N-glyco inh | Shn3 inh set2 | HIV Env fusion | NSD2 HMT inh | LMP1 NFkB inh | PAX8 reporter
NC(=O)c1ccsc1NC(=O)CCS(=O)(=O)c1ccc(Cl)cc1 | n | n | n | n | n | 65
CC(=C\C(=O)O)/C(=C/c1ccc(C)o1)C(=O)O | n | n | x | n | n | 76
Fc1cccc(F)c1/C=N/Nc1ccccn1 | n | n | n | n | n | n
Cc1cc(SCC(=O)N/N=C/c2ccccc2C(=O)O)c(C)cc1Br | n | n | n | n | n | n
COc1ccc(S(=O)(=O)Nc2cccc3c2O[C@@H](CN(C)S(=O)(=O)c2ccc(Cl)cc2)[C@H](C)CN([C@@H](C)CO)C3=O)cc1 | x | x | n | x | x | n
Cn1c(=O)c2c(nc(SCC(=O)NCc3ccc4c(c3)OCO4)n2Cc2ccc(Cl)cc2)n(C)c1=O | n | n | 106 | n | n | n
CC1CCCN(C(=O)Cc2cn(Cc3cccc(Cl)c3)c3ccccc23)C1 (stereo not drawn) | n | n | x | n | n | 64.3

Screening data (PubChem)
